The structures appear in SMILES notation. Records with an inconclusive call do not appear. Active and inactive are the calls of the source. Unless noted, calls come from the whole dose curve; as a rule, active = well fitted curve in the direction sought with a large enough effect; inconclusive = small, poorly fitted or top-dose-only effect, or another doubt; inactive = no such curve, though single readings can be large; an effect the other way counts as inactive or inconclusive.

Results on 19 compounds are retold here after PubChem BioAssay (NCATS).

Assay [1] is described as follows: qHTS to identify inhibitors of the type 1 interferon - major histocompatibility complex class I in skeletal muscle: primary screen against the NCATS LOPAC collection (AID 1347405).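 Note: lytic HiBiT luminescence reporting HLA-B protein level.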 In outline: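 CRISPR-engineered immortalized human myoblasts (C25cl48) with HiBiT fused to endogenous HLA-B*08:01, stimulated with 4 ng/ml IFN-beta. LOPAC compounds tested as a 7-point 1:4.3 titration (top 46 uM final), 24 h at 37 C; lytic HiBiT luminescence read.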

A short description of assay [2]: qHTS to identify inhibitors of the type 1 interferon - major histocompatibility complex class I in skeletal muscle: primary screen against the NCATS Pharmaceutical Collection (AID 1347407).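 Note: luminescence of HiBiT knocked into endogenous HLA-B as interferon-induced MHC class I level.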 Note: potency is the fitted concentration of half-maximal effect. In outline:
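A qHTS format is used: 8-point, 1:5 compound series with 46 uM top final concentration, applied alongside 4 ng/ml IFN-beta to HLA-B*08:01-HiBiT knock-in myoblasts. Luminescence is measured after 24 h treatment.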

A short description of assay [3]: qHTS for inhibitors of adenylyl cyclases using a fission yeast platform: a pilot screen against the NCATS LOPAC library (AID 1347410). In outline: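 Inhibition of GNAS-stimulated AC9 activity in S. pombe was inferred from derepression of a PKA-repressed fbp1-GFP reporter, measured as cytometric fluorescence after 18 h at 30C with compounds at up to 57 µM.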
The target in assay [4] is Protein phosphatase 1D (Homo sapiens) (UniProt O15297). Kind of assay: RapidFire Mass Spectrometry qHTS Assay for Modulators of WT P53-Induced Phosphatase 1 (WIP1) (AID 1347424).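 Note: amount of dephosphorylated VEPPL-S-QETFS peptide product formed by WIP1.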 Note: potency is the fitted concentration of half-maximal effect. The procedure, abridged: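 WIP1 (10 nM final) was preincubated 1 h at room temperature with compounds in Tris-HCl pH 7.5, 30 mM MgCl2, TCEP, EGTA, BSA; 2 uM VEPPL-pS-QETFS phosphopeptide was added for 5 min, quenched with formic acid, and dephosphorylated product quantified by RapidFire MS.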
Protein phosphatase 1D (Homo sapiens), sequence (O15297 whole entry, looked up): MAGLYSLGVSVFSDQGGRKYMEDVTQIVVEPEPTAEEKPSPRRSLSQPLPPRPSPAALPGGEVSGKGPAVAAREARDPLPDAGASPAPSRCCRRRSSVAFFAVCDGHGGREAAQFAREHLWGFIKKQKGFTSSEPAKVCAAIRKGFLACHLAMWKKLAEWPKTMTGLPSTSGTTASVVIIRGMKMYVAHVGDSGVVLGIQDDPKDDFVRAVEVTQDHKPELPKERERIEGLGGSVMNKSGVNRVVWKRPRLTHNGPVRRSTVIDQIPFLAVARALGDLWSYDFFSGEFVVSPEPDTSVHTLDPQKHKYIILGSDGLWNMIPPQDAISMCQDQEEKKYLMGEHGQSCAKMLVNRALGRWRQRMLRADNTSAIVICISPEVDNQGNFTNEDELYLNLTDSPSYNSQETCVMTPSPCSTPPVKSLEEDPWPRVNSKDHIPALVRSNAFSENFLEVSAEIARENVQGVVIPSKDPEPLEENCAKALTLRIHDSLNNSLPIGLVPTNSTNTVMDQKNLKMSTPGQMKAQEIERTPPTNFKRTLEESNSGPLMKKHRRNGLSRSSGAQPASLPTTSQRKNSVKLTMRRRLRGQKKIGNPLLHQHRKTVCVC

Assay [5] is described as follows: Validation qHTS assay for inhibitors of Activation Induced Cytidine Deaminase (AID): UDG Counterscreen signal (AID 1347427). In outline: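 Counterscreen read of UDG activity (2 U/mL, 4/3x) in the FRET deamination format with AID (1 uM, 4/3x), DJC20/DJC23 substrates (250 nM, 4x), 4 h at room temperature. NaOH stop, fluorescence at 560 ex/665 em.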
For assay [6], the target named is Single-stranded DNA cytosine deaminase (Homo sapiens) (UniProt Q9GZX7). Kind of assay: Validation qHTS assay for inhibitors of Activation Induced Cytidine Deaminase (AID): AID signal (AID 1347429). The procedure, abridged: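 FRET deamination assay: 1 uM AID (4/3x stock) with UDG, compound up to 114 uM, then 250 nM DJC20/DJC23 substrate (4x stock) for 4 hr at room temperature. NaOH added, 30 min; fluorescence read 540/590 nm.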
Single-stranded DNA cytosine deaminase (Homo sapiens), sequence (Q9GZX7 whole entry, looked up): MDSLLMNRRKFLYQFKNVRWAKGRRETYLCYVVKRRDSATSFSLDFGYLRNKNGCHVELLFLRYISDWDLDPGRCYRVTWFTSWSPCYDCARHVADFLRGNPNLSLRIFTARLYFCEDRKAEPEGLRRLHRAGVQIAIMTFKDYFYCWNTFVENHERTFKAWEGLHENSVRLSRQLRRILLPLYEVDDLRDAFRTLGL

Assay [7] in a line: Primary qHTS for Huh7 cytotoxicity: counterscreen for inhibitors of MERS-S pseudotyped particle cell entry (AID 1479147; calls by dose curve).
The nature of assay [8]: Primary qHTS for inhibitors of MERS-S pseudo-typed particle cell entry (AID 1479149; calls by dose curve; note: nearly all actives have a fitted effect of over 60% in size).
The nature of assay [9]: Primary qHTS for Vero E6 cytotoxicity: counterscreen for inhibitors of SARS-S pseudo-typed particle cell entry (AID 1479150; calls by dose curve).
Assay [10] has as its target Protein phosphatase 1D (Homo sapiens) (UniProt O15297). Kind of assay: Rhodamine-PBP qHTS Assay for Modulators of WT P53-Induced Phosphatase 1 (WIP1) (AID 1347425). The procedure, abridged:
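The read-out is the change in Rhodamine-PBP fluorescence (f1 - f0, ex 525/em 598 nm) as Pi is released, read each minute for 11 min. Final reaction: 5 nM WIP1, 10 uM phosphopeptide VEPPL-pS-QETFS, 10 uM Rh-PBP, 50 mM Tris-HCl pH 7.5, 30 mM MgCl2. Compound was preincubated with enzyme for 1 hour at room temperature.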

A short description of assay [11]: Primary qHTS for inhibitors of SARS-S pseudo-typed particle cell entry (AID 1479145; calls by dose curve; note: nearly all actives have a fitted effect of over 45% in size).
The nature of assay [12]: qHTS to identify inhibitors of the type 1 interferon - major histocompatibility complex class I in skeletal muscle: primary screen against the NCATS Mechanism Interrogation Plate v5.0 (MIPE) Libary (AID 1347411). Note: potency is the fitted concentration of half-maximal effect; nearly all actives have a fitted effect of over 65% in size. In outline:
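Immortalized human myoblasts (C25cl48) with HiBit knocked into endogenous HLA-B*08:01 were stimulated with 4 ng/ml IFN-beta and given compounds in 11-point 1:3 titration from 46 uM. After 24 h at 37 C, lytic HiBiT luminescence was read.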

Assay [13] is described as follows: qHTS for inhibitors of Rabies Virus screened against the NCATS CANVASS Library (AID 1347402; calls by dose curve; note: series mostly up to about 46 µM).

Take `CC(C)N(CCC(C(N)=O)(c1ccccc1)c1ccccn1)C(C)C` (configuration not stated): the outcome in [1], in assay [3], in [5] and in assay [6] was inactive. Besides, the Potency entry in assay [2], in assay [4], in assay [7], in [8] and in [9] was “inactive” throughout.
As to `COc1ccc2c(c1OC)C(=O)O[C@H]2[C@@H]1c2cc3c(cc2CCN1C)OCO3`, the result in assay [1], in [3], in assay [10], in [5] and in [6] was inactive. The Potency entry in assay [2], in [4], in assay [11], in assay [7], in assay [8] and in [9] was “inactive” in each case.
In the case of `COc1cccc2c1C(=O)c1c(O)c3c(c(O)c1C2=O)C[C@@](O)(C(=O)CO)CC3OC1CC(N2CCOC(OC)C2)C(O)C(C)O1` (some centres not stated), the results for the Potency in [2] and in assay [12] were 2.97 µM (active) and 0.093 µM (active), respectively. Further, the Potency result in assay [4], in assay [11], in [8] and in assay [9] was “inactive” throughout. For the same compound, the outcome in assay [10] was inactive.
For `CN1CCC[C@@H]1c1cccnc1`, the call in [13] was inactive. The Potency result in assay [11], in assay [7], in assay [8] and in assay [9] was “inactive” each time.
Turning to `Cc1ncsc1CCCl`, the call in assay [1], in assay [3], in assay [10], in [5] and in assay [6] was inactive. For the same compound, the Potency entry in assay [2], in assay [4], in assay [11], in [7], in assay [8] and in assay [9] was “inactive” each time.
Consider `CCCOC(=O)c1cncn1C(C)c1ccccc1` (configuration not stated), for which the Potency result in assay [2] and in assay [4] was “inactive” each time. In [10], the compound was called inactive.
Turning to `COc1ccc2[nH]cc(CCNC(C)=O)c2c1`, the call in assay [13] was inactive. In addition, the Potency result in [11], in assay [7], in [8] and in [9] was “inactive” throughout.
Regarding `COc1cc(OC)c(OC)cc1C=O`, the Potency entry in [2] and in assay [4] was “inactive” each time. Further, the result in assay [10] was inactive.
Turning to `[N-]=[N+]=CC(=O)OC[C@H](N)C(=O)O`, the Potency result in assay [2] and in [4] was “inactive” in each case. The result in assay [10] was inactive.
As to `COc1cc(CC(C)N)cc(OC)c1OC` (configuration not stated), the Potency entry in [2] and in [4] was “inactive” in each case. Further, in [10], the outcome was inactive.
As to `C=CCN1C[C@H](C)N([C@H](c2ccc(C(=O)N(CC)CC)cc2)c2cccc(OC)c2)C[C@H]1C`, the Potency result in assay [2] and in assay [4] was “inactive” in each case. Also, the result in assay [10] was inactive.
Consider `O=C1CN=C(c2ccccc2)c2cc([N+](=O)[O-])ccc2N1`, for which the Potency result in [2] and in assay [4] was “inactive” throughout. In addition, in assay [10], the call was inactive.
In the case of `O=C(Nc1ccc(Br)cc1)c1cc(Br)cc(Br)c1O`, in assay [2], the Potency entry is “inactive”. The Potency in [4] is 3.16 µM (active). The result in [10] was inactive.
As to `Nc1nc(N)nc(NC2CC2)n1`, the Potency entry in assay [2] and in assay [4] was “inactive” in each case. Also, the outcome in [10] was inactive.
Take `CCC(C)(C)c1ccc(O)cc1`: the Potency entry in assay [2] and in assay [4] was “inactive” each time. For the same compound, the call in [10] was inactive.
As to `CC(Cc1ccccc1)NCCn1cnc2c1c(=O)n(C)c(=O)n2C` (configuration not stated), the Potency entry in [2] and in assay [4] was “inactive” in each case. Further, the compound was called inactive in [10].
Take `NC(=O)CS(=O)C(c1ccccc1)c1ccccc1` (configuration not stated): the Potency result in assay [2] and in [4] was “inactive” throughout. Further, the call in assay [10] was inactive.
For the compound `C[C@]12CCC(=O)C=C1CC[C@@H]1[C@@H]2CC[C@@]2(C)[C@H]1CC[C@]2(C)O`, the Potency result in assay [2] and in assay [4] was “inactive” each time. For the same compound, the result in assay [10] was inactive.
On to `C#C[C@]1(O)CC[C@H]2[C@@H]3CCC4=CC(=O)CC[C@]4(C)[C@H]3CC[C@@]21C`, for which the Potency entry in assay [2] and in assay [4] was “inactive” in each case. In addition, in assay [10], the outcome was inactive.
